Pf growth 96h = P. falciparum growth inhibition at 96 hour, primary screen for plastid delayed-death inhibitors | P. falciparum luciferase reporter growth, 96 h | Potency, µM (series often up to 28.7 µM), most hits filed as inhibitors | actives 6.9% (n = 320,000)
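Plates of compound plus infected erythrocytes (2% hematocrit, 0.05% parasitemia final) incubate 96 hours, 37 C, 5% CO2. Detection reagent added; reduced luminescence from the parasites' luciferase reporter flags inhibition.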
AMA1 RON2 block = AMA1-RON2 (P. falciparum) interaction inhibition; AlphaScreen AMA1-biotinylated RON2 peptide binding; Potency, µM (titrated, usually from 58.2 µM), actives largely listed as inhibitors; actives 0.2% (n = 360,000); note: nearly all actives have a fitted effect of over 45% in size
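AMA1 (3D7) with his tag at 25 nM final met compounds first, then biotinylated RON2 peptide at 25 nM; detection used donor plus acceptor beads, 10 µg/mL apiece, read by AlphaScreen after 30 min at room temperature.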
Pf growth 48h = P. falciparum growth inhibition at 48 hours (one generation); AID 504832; Potency, µM (titrated, usually from 28.7 µM), usual class: inhibitors; actives 5.9% (n = 310,000); P. falciparum luciferase growth in erythrocytes, 48 h
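Luciferase-expressing P. falciparum in infected erythrocytes (2% hematocrit, 0.1% parasitemia final) in RPMI 1640/0.5% Albumax were exposed to compound for 48 hours at 37 C, 5% CO2; growth read as luminescence.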
HCV inhibitor = blocks hepatitis C virus. Huh7.5.1 HCVcc-Cre infection, luciferase reporter, 44 h. Potency, µM (series often up to 41.8 µM), usual class: inhibitors. actives 3.4% (n = 340,000). AID 651820
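Cells seeded at 1,000/well and cultured 4 h, then compounds added followed by HCVcc-Cre virus (~0.5 moi). After 44 h further culture, luciferase substrate was added, plates held 15 min at room temperature, and luminescence read for 15 sec.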
Numbers stand for hits; [ ] = dose if it differs, or a comment. Sampled rows, rich in hits. Any-hit rate of the full collection: about 11%. Calls come from the whole dose curve; as a rule, active = well fitted curve in the direction sought with a large enough effect; inconclusive = small, poorly fitted or top-dose-only effect, or another doubt; inactive = no such curve, though single readings can be large; an effect the other way counts as inactive or inconclusive.

How did CN(CC(=O)Nc1ccccc1Br)C(=O)c1cccc(S(=O)(=O)N2CCc3ccccc32)c1 do in these assays?
AMA1 RON2 block: inactive[11.6 µM]; HCV inhibitor: inconclusive

Results for O=C(CC1OC(=O)c2ccccc21)NCC1COc2ccccc2O1 (stereo unspecified) ?
Pf growth 96h: inactive; AMA1 RON2 block: inactive; Pf growth 48h: inactive; HCV inhibitor: inactive

How did O=C(CSc1nc2ccc(S(=O)(=O)N3CCOCC3)cc2[nH]1)N1CCOCC1 do in these assays?
Pf growth 96h: 1.9µM; AMA1 RON2 block: inactive; HCV inhibitor: inactive

Results for CCSc1ncccc1C(=O)N[C@@H](CCSC)C(=O)OC ?
Pf growth 96h: inactive; AMA1 RON2 block: inactive; Pf growth 48h: inactive; HCV inhibitor: inactive

How did CC(C)N1C(=O)C(Cc2nc3ccccc3c(=O)n2-c2ccccc2)c2ccccc21 (stereo unspecified) do in these assays?
Pf growth 96h: 9.28µM; AMA1 RON2 block: inactive; Pf growth 48h: 9.28µM; HCV inhibitor: inconclusive

What do the screens show for `COC(=O)C1=C(C)Nc2nc3ccccc3n2C1c1cc(OC)c(OC)c(OC)c1` (stereo unspecified)?
Pf growth 96h: inconclusive; AMA1 RON2 block: inactive; Pf growth 48h: 1.85µM; HCV inhibitor: inactive

Results for Nc1cc(Cl)nc(N/N=C/c2ccccc2[N+](=O)[O-])n1 ?
Pf growth 96h: 6.6µM; AMA1 RON2 block: inactive; Pf growth 48h: inactive; HCV inhibitor: inactive

How did CCN(CC)C(=O)C1CCCN(Cc2ccc3ccccc3c2)C1 (stereo unspecified) do in these assays?
Pf growth 96h: 13.1µM; AMA1 RON2 block: inactive; Pf growth 48h: inactive; HCV inhibitor: inactive

How did O=C(c1n[nH]c2ccccc12)N1CCCCC1 do in these assays?
Pf growth 96h: inactive; AMA1 RON2 block: inactive; Pf growth 48h: inactive; HCV inhibitor: inactive

How did COc1cc(/C=N/n2cnnc2)ccc1OCc1ccccc1 do in these assays?
Pf growth 96h: inactive; AMA1 RON2 block: inactive; Pf growth 48h: inactive; HCV inhibitor: inactive

Results for Nc1nnc(SCC(=O)NC2CCCCC2)n1-c1ccccc1 ?
Pf growth 96h: 8.3µM; AMA1 RON2 block: inactive; Pf growth 48h: inactive; HCV inhibitor: inactive

Results for CCc1cc(C(=O)N2CCCC(C(=O)c3cccc4ccccc34)C2)n(C)n1 (stereo unspecified) ?
Pf growth 96h: inconclusive; AMA1 RON2 block: inactive; Pf growth 48h: inactive; HCV inhibitor: 10µM

What do the screens show for `CCn1c(=O)cc(C(=O)OC)sc1=Nc1ccc(F)c(F)c1`?
Pf growth 96h: inactive; AMA1 RON2 block: inactive; HCV inhibitor: 12.6µM

Results for C=CCc1cc(/C=C2/NC(=O)NC2=O)cc(OCC)c1O ?
Pf growth 96h: 1µM; AMA1 RON2 block: inactive; Pf growth 48h: inactive; HCV inhibitor: inactive

Results for CCOC(=O)C1Oc2ccccc2C(c2ccc(C)cc2)=C1C(=O)OC (stereo unspecified) ?
AMA1 RON2 block: inactive; HCV inhibitor: inconclusive

What do the screens show for `CCOC(=O)c1c(C)n(CCN2CCN(C)CC2)c2ccc(OC)cc12`?
Pf growth 96h: 3.7µM; AMA1 RON2 block: inactive; Pf growth 48h: inconclusive; HCV inhibitor: inconclusive

Results for COC(=O)c1[nH]c2cc(C)ccc2c1NC(=O)CN1CCOCC1 ?
Pf growth 96h: inactive; AMA1 RON2 block: inactive; Pf growth 48h: inactive; HCV inhibitor: inactive

How did CN1CCN(c2oc(-c3ccccc3)nc2S(=O)(=O)c2ccc(Br)cc2)CC1 do in these assays?
Pf growth 96h: inactive; AMA1 RON2 block: inactive; Pf growth 48h: inconclusive; HCV inhibitor: inactive

Results for C[N+]1(CC(=O)NNc2c3ccccc3nc3ccccc23)CCOCC1 ?
Pf growth 96h: inactive; Pf growth 48h: inconclusive

What do the screens show for `Cc1[nH]c2ccccc2c1/C=N/NS(=O)(=O)c1ccccc1`?
Pf growth 96h: inactive; AMA1 RON2 block: inactive; Pf growth 48h: inactive; HCV inhibitor: inactive

What do the screens show for `NS(=O)(=O)c1ccc(Nc2nc(-c3cccnc3)cs2)cc1`?
Pf growth 96h: inactive; AMA1 RON2 block: inactive; Pf growth 48h: inactive; HCV inhibitor: 13µM

What do the screens show for `c1coc(CNc2nc3ccccc3s2)c1`?
Pf growth 96h: inactive; AMA1 RON2 block: inactive; Pf growth 48h: inactive; HCV inhibitor: inactive

How did CCN(Cc1ccccc1)C1CCN(Cc2ccc(SC)cc2)CC1 do in these assays?
Pf growth 96h: inactive; AMA1 RON2 block: inconclusive; Pf growth 48h: inconclusive; HCV inhibitor: 7.08µM

How did CCCCNC(=O)COC(=O)c1c2c(nc3ccccc13)/C(=C\c1cccs1)CC2 do in these assays?
AMA1 RON2 block: inactive; HCV inhibitor: 2.82µM

Results for CN1CCN(c2ccc(S(=O)(=O)N3CCOCC3)cc2NC(=O)COc2ccc(F)cc2Cl)CC1 ?
Pf growth 96h: 13.1µM; AMA1 RON2 block: inactive; Pf growth 48h: inconclusive; HCV inhibitor: inactive

Results for CN1C(=O)[C@H]2[C@@H](/C=C/c3ccccc3)N3C(=O)CN(Cc4ccccn4)C(=O)[C@@]3(C)[C@H]2C1=O ?
Pf growth 96h: inactive; AMA1 RON2 block: inactive; Pf growth 48h: inactive; HCV inhibitor: inactive

Results for CN(C)C(CNC(=O)c1ccc(NS(=O)(=O)c2ccc(F)c(F)c2)cc1)c1ccccc1 (stereo unspecified) ?
Pf growth 96h: inactive; AMA1 RON2 block: inactive; Pf growth 48h: inconclusive; HCV inhibitor: inactive

What do the screens show for `COc1ccc(S(=O)(=O)N(CC(=O)NCc2ccncc2)c2ccc(C)cc2)cc1OC`?
Pf growth 96h: inconclusive; AMA1 RON2 block: inactive; Pf growth 48h: inactive; HCV inhibitor: inactive

Results for O=C(CCl)N=c1sccn1Cc1cccc2ccccc12 ?
Pf growth 96h: 1.47µM; AMA1 RON2 block: inactive; Pf growth 48h: inconclusive; HCV inhibitor: 3.55µM

How did O=C1C(c2ccccc2)C2C=CC(C2)N1O (stereo unspecified) do in these assays?
AMA1 RON2 block: inactive; HCV inhibitor: inactive

What do the screens show for `CCOC(=O)c1[nH]c(C)c(C(=O)NCCc2ccc(OC)cc2)c1C`?
Pf growth 96h: 4.65µM; AMA1 RON2 block: inactive; Pf growth 48h: inconclusive; HCV inhibitor: inactive

What do the screens show for `O=C(COC(=O)c1c2c(nc3ccccc13)/C(=C/c1ccco1)CC2)NC1CCCC1`?
Pf growth 96h: inconclusive; AMA1 RON2 block: inactive; Pf growth 48h: inactive; HCV inhibitor: inconclusive

Results for COC(=O)c1cnc(Nc2nc(CN)cs2)nc1C(F)(F)F ?
AMA1 RON2 block: inactive

How did CN1C(=O)C(Cc2nc3ccccc3c(=O)n2-c2ccccc2)c2ccccc21 (stereo unspecified) do in these assays?
Pf growth 96h: inconclusive; AMA1 RON2 block: inactive; Pf growth 48h: inconclusive; HCV inhibitor: inactive

Results for CC(C)NC(=S)N/N=C/c1c[nH]c2ccccc12 ?
Pf growth 96h: inactive; AMA1 RON2 block: inactive; Pf growth 48h: inconclusive; HCV inhibitor: inactive

Results for CC(=O)N1c2ccccc2C2CCCC[C@H]21 (stereo partly specified) ?
Pf growth 96h: inactive; AMA1 RON2 block: inactive; Pf growth 48h: inactive; HCV inhibitor: inactive
